Test results taken from PubChem BioAssay (NCI).
The panel holds about 83,000 compounds, 20% with a hit somewhere; the sample as a whole holds those more often.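 Compound tested at a single concentration for 48 hours in 96-well plates; a percent growth value below 10 was scored as active.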 The source made the active and inactive calls.

These molecules were tested on MDA-MB-468 breast (assay: NCI-60 one-dose screen, 48 h (100 = growth as untreated, 0 = no growth, -100 = all killed)). Settings: 10 µM unless noted.

Compound | growth
O=C(O)COc1ccccc1F | 93.5% (inactive)
COc1cc(-c2nn(-c3ccc(NC(=O)c4ccc(Cl)c(C(F)(F)F)c4)cc3)cc2-c2ccncc2)ccc1Cl | 26% (inactive)
COc1cc(Nc2cc(C)nc(N3CCN(c4ccnc5cc(Cl)ccc45)CC3)n2)cc(OC)c1 | 11.2% (inactive)
C=C(C)[C@@H]1C[C@@H]2Cc3cc(F)ccc3N1O2 | 104% (inactive)
N#CC(I)CS(=O)(=O)c1ccccc1 (stereo not drawn) | 25% (inactive)
CNC(=O)c1cc(N2CCc3cc(NC(=O)Nc4ccc(N5CCOCC5)c(C(F)(F)F)c4)ccc32)ccn1 | 49.6% (inactive)
CCN(CC)CCCC(C)NCC(=O)NC(c1ccc2c(c1)OCO2)c1cc(Cl)c2cccnc2c1O (stereo not drawn) | 16.6% (inactive)
COc1cc2c(c(OC)c1OC)-c1ccc(N=NC(N)=S)c(=O)cc1[C@@H](NC(C)=O)CC2 | -40.8% (active)
Cn1cc(-c2nn3cc(-c4ccncc4)nc3s2)c2cc(Cl)ccc21 | 64.8% (inactive)
CCc1ccc(NC(=O)N[C@@H](Cc2cccc(F)c2)C(=O)N[C@@H]2C(=O)N3CCC[C@H]3C(=O)N3CCCC[C@H]3C(=O)N[C@@H](C)C(=O)N3C[C@H](C)C[C@H]3C(=O)O[C@H]2C)c(F)c1 | -18.2% (active)
CCCCCC(CCCCC)C(=O)O | 116% (inactive)
Cc1c(O)cc(-c2cnc(Nc3ccccc3)s2)c(O)c1C | 57.4% (inactive)
CCOC(=O)[C@@H]1[C@H](c2ccccc2)[C@H]([N+](=O)[O-])[C@H](c2cn(-c3ccccc3)nc2C)N1Cc1ccccc1 | 82.9% (inactive)
